Measurements as given in ChEMBL document CHEMBL3988442, “University of Dundee, Small-Polar-MMV Screening Library” (2021).
Values joined by “and” are separate entries in the source; they are usually repeats but may differ in a detail not shown here. Identical values can stand only once. Out of some 34,000 compounds screened, about 290 (0.85%) showed an effect of 50% or more. Shown is part of a subset that was picked to be rich in strong results.

System: Plasmodium falciparum
Assay: Plasmodium falciparum sporozoite viability assay
Assay type: functional, organism-based
Parameters: scale not given: in the data most compounds retested in dose-response had high values

| Structure (SMILES) | Percent Effect (10 mM as filed; unlikely as a test dose) | Percent Effect |
| --- | --- | --- |
| CCOc1cc(C)nc(N2CCN(C(=O)CN(C)C3CC3)CC2)n1 |  | 8.163% |
| C[C@H](NS(C)(=O)=O)C(=O)NCc1cc(-c2ccco2)n(CC(F)(F)F)n1 |  | 3.472% |
| O=C(Nc1cc(C2CCOCC2)[nH]n1)c1cscn1 |  | 17.19% |
| CN(CC(=O)NCC(F)(F)F)Cc1nc2c(s1)CCCC2 | 29.9% and 31.57% |  |
| Cc1cccc(C(=O)Nc2ccc(OC3CCN(C)CC3)cc2)c1 | 84.14% and 90.45% and 76.34% |  |
| CN(C)CCN(C)c1cc(N2CCN(c3ccccn3)CC2)ncn1 |  | -8.534% |
| Cc1cnn(CC2CCCCN2Cc2nc(N)c3ccccc3n2)c1 (stereo not given) | 41.2% and 50.14% and 52.23% |  |
| Fc1cccc(-c2nc(CN3CCCC3Cn3cccn3)co2)c1 (stereo not given) |  | 3.787% |
| Cc1[nH]ccc1C(=O)Nc1cccc(CN2CCC(O)CC2)c1 |  | 11.84% |
| COC(=O)[C@@H]1CN(C(=O)c2cscn2)C[C@H]1c1ccc(OC)cc1 |  | 5.827% |
| OC(COCc1ccc2c(c1)OCO2)CN1CC(n2cccn2)C1 (stereo not given) |  | 13.47% |
| CC(C)c1noc(C(C)Nc2nccc(CCC(F)(F)F)n2)n1 (stereo not given) | 1.671% and -0.3266% |  |
| CCOc1ccc(C(=O)N2CCCC2c2cnn(C)c2)cn1 (stereo not given) |  | 2.866% |
| O=C(NCCc1ccccn1)Nc1cc(C(F)(F)F)c[nH]c1=O |  | 1.519% |
| CN1CCN(c2ccc(NS(=O)(=O)c3ccc(Br)s3)cc2C(=O)O)CC1 |  | 4.745% |
| Cc1nc(CN2CCc3c(nc(C4CC4)n3C)C2)nc2ccccc12 | -16.27% and -10.13% |  |
| CNC(=O)c1cn[nH]c1C1CCCN1C(=O)c1cccnc1 (stereo not given) |  | 6.523% |
| Cc1c(F)cc(C(=O)O)cc1S(=O)(=O)Nc1ccc2c(c1)OCCO2 | 59.81% and 58.05% and 66.51% |  |
| OCCN1CCN(Cc2coc(-c3cccc(Cl)c3)n2)CC1 |  | -3.989% |
| CCn1ncc2c1C(COC)CN(Cc1ccc(F)cc1)C2.O=C(O)C(F)(F)F.O=C(O)C(F)(F)F (stereo not given) |  | 5.175% |
| CCN(CC1CCOC1)C(=O)c1ccccc1S(=O)(=O)CC (stereo not given) |  | 6.872% |
| O=C(CN1CCCS1(=O)=O)Nc1ccc(OC2CCCC2)cc1 |  | -4.929% |
| Clc1ccc(OCCCN2CCN(c3cnccn3)CC2)cc1 |  | -11.56% |

| Structure (SMILES) | Percent Effect (10 mM as filed; unlikely as a test dose) | Percent Effect |
| --- | --- | --- |
| COc1cccc(-c2ccnc(C3CCNCC3)c2)c1 |  | 4.65% |
| CCn1c(N)nc2cc(C(=O)NCCc3nnc(C)s3)cnc21 | -8.165% and -11.66% |  |
| Cc1nn(C)cc1CN(C)Cc1cc2c(cc1OC(F)F)OCO2 |  | 5.075% |
| Cc1ccncc1CN1CCOCC1c1[nH]ncc1C (stereo not given) |  | -4.491% |
| CCOCc1nn(CC2CC2)c2c1CN(Cc1cccs1)CC2.O=C(O)C(F)(F)F.O=C(O)C(F)(F)F |  | 6.48% |
| CCCN(C(=O)c1cnccn1)c1nc2c(s1)CCc1c-2cnn1C |  | 1.308% |
| CC(=O)N1CCCN(C(=O)NCc2ccc(-c3ccn[nH]3)cc2)CC1 |  | 9.841% |
| Cc1nc(-c2c(C)noc2C)cc(C2CCN(S(=O)(=O)N(C)C)CC2)n1 |  | 10.55% |
| CC(=O)NC1CCCN(C(=O)Nc2cnc3c(cnn3C(C)C)c2)C1 (stereo not given) |  | -3.926% |
| Cn1cnc2c1CCN(CCOc1ccc(C#N)cc1)C2 |  | 2.022% |
| c1csc(-c2noc(CN3CCc4cncnc4C3)n2)c1 | 24.87% and 17.34% and 36.23% |  |
| COc1ccc(C(C(=O)O)N2CCC(Cn3cccn3)CC2)cc1F (stereo not given) | -7.781% and -11.29% |  |
| CCn1ncc2c1CCCC2NCc1cscn1 (stereo not given) | -18.21% and -26.49% |  |
| Cc1cs/c(=N/C(=O)c2csc(NCC(C)C)n2)[nH]1 | -15.12% and -26.88% |  |
| c1cncc(CN2CCCC3(COCCN(c4cncnc4)C3)C2)c1 (stereo not given) |  | -1.976% |
| O=C(O)C(F)(F)F.O=C1COC2(CCN(Cc3ccoc3)CC2)CN1c1ccsc1 |  | -2.422% |
| COc1cccc(-c2noc(C3CCN(CC4CCCCC4)C3)n2)c1.Cl (stereo not given) | -10.94% and -15.38% and -3.133% |  |
| Cc1cc(C)c(S(=O)(=O)NCCC(=O)NCc2ccoc2)c(C)c1 |  | -16.91% |
| CCC1CN(C(=O)c2cccnc2O)CCC(=O)N1Cc1ccccc1 (stereo not given) | -11.65% and -22.98% |  |
| CCc1noc(CN(Cc2ccc3c(c2)OCO3)C2CCCC2)n1 | 55.13% and 62.45% and 59.26% |  |
| Cl.Fc1ccccc1OCCc1cc(C2CNCCO2)n[nH]1 (stereo not given) |  | -0.03121% |
| Cc1cc(CN2CCN(C(=O)NCc3csc(C)n3)CC2)on1 |  | -16.07% |
| O=C(O)C(F)(F)F.O=C(c1ccncc1F)N1CC2CC1(C(=O)N1CCCC1)C2 |  | -2.014% |

| Structure (SMILES) | Percent Effect (10 mM as filed; unlikely as a test dose) | Percent Effect |
| --- | --- | --- |
| O=C(Nc1cccc(Cl)c1)c1nn(C2CCS(=O)(=O)C2)c2c1CCCC2 (stereo not given) | 70.24% and 80.75% and 81.2% |  |
| CCC(=O)NC1CCCN(C(=O)Nc2cccc(COC(C)C)c2)C1 (stereo not given) |  | 3.429% |
| CNC(=O)C1CCN(Cc2nc(-c3ccc(SC)cc3)oc2C)C1 (stereo not given) | -17.68% and 5.16% and 2.023% |  |
| CN(CC(=O)NCC1CCCO1)Cc1nc2c(s1)CCCC2 (stereo not given) | 56.93% and 58.41% |  |
| CN(C)CCN1C(=O)CC[C@@H]2[C@H]1CCN2Cc1cccc(C#N)c1.O=C(O)C(F)(F)F.O=C(O)C(F)(F)F |  | -0.2577% |
| Cc1cnccc1CN1Cc2ccccc2O[C@]2(CC[C@H](CO)CC2)C1 |  | 13.72% |
| O=C(c1ccc(C2CCCO2)s1)N1CCN(c2ccccc2F)CC1 (stereo not given) | 80.46% and 89.28% and 82.47% |  |
| CN1CCN(Cc2ccc(-c3ccc(C(N)=O)cc3)nc2)CC1 | -29.68% and -21.28% |  |
| COc1ccccc1C1(C(=O)NCCN2CCCCC2)CCOCC1 |  | 7.717% |
| OCC1CCCN1c1cc(NCCc2nccs2)ncn1 (stereo not given) | 21.04% and 15.76% |  |
| Cc1ccc(NC(=O)CSCc2cccnc2)nc1 | -29.55% and -38.68% |  |
| CN1CCCc2cc(CNC(=O)c3cc[n+]([O-])cc3)ccc21 |  | 8.46% |
| Cc1cccnc1C(Cc1ccsc1)NCc1cnc(N(C)C)nc1 (stereo not given) |  | -1.422% |
| Cc1ccc(CCNC(=O)Nc2cc(C(F)(F)F)c[nH]c2=O)o1 |  | -6.166% |
| Cc1noc(C2CCN(C(=O)Nc3ccc(N(C)C)nc3)CC2)n1 | 63.01% and 33.92% and 30.08% |  |
| Cc1ccc(CNC2CCCc3c2cnn3C)s1.Cl (stereo not given) | -10.87% and -25.98% and -25.69% |  |
| COc1ccc(NC(=O)c2cnc(C3CCN(C)CC3)nc2C)cc1 |  | -1.219% |
| OC1CCN([C@@H]2CCN(c3nc(-c4ccccc4)no3)C[C@H]2O)CC1 | 63.55% and 40.94% |  |
| CC(=O)Nc1nc(C(=O)N2CCCC(n3cncn3)C2)cs1 (stereo not given) | 82.11% and 81.18% and 79.89% |  |
| Cc1cccc2sc(NC(=O)CN3CCCC(O)(CO)C3)nc12 (stereo not given) | -25.02% and -31.47% |  |
| CC(C)Nc1ncnc2c1CCN(C(=O)c1ccc[nH]1)CC2 |  | -7.967% |
| Cc1ccccc1OC1CCN(S(=O)(=O)c2c(C)n[nH]c2C)CC1 |  | 0.8951% |
| O=C1CCCN1CC1CCCCN1C(=O)Nc1cccnc1 (stereo not given) |  | 7.898% |

| Structure (SMILES) | Percent Effect (10 mM as filed; unlikely as a test dose) | Percent Effect |
| --- | --- | --- |
| CNc1cc(C)nc(C2CN(Cc3ccc(Cl)cn3)CCO2)c1 (stereo not given) |  | 20.7% |
| Cc1cccc2sc(NC(=O)CN3CCCC4(CC3)CNC(=O)O4)nc12 (stereo not given) | 74.6% and 74.31% |  |
| CNC(=O)CCC(=O)N1CCOC(c2ccc3cc(OC)ccc3c2)C1 (stereo not given) | 98.94% and 98.67% and 101% |  |
| CN(C)C(=O)c1cnc(-c2ccc3c(c2)OCO3)s1 | -22.33% and -36.75% |  |
| c1cc(C2CCN(c3cnccn3)CC2)ccn1 |  | 11.86% |
| c1csc(-c2noc(CN3CCCCC3Cn3cccn3)n2)c1 (stereo not given) | 24.36% and 19.77% and 16.14% |  |
| Cc1ccc(Nc2nccc(C3CN(C(C)C)C3)n2)nc1 |  | 10.21% |
| Cc1ccc(Nc2nccc(C3CCCN(CC(=O)N(C)C)C3)n2)nc1 (stereo not given) | 76.43% and 66.32% and 68.98% |  |
| CCNC(=O)C(C)NC(=O)c1cnc(-c2ccc(C)cc2C)s1 (stereo not given) |  | 5.538% |
| COc1cccc(-c2noc(C3CCN(Cc4cn(C)nc4C)C3)n2)c1 (stereo not given) | 82.7% and 74.22% and 69.73% |  |
| Clc1cc(CN2CCCCC2Cn2cncn2)c2ncccc2c1 (stereo not given) |  | -10.63% |
| Cn1ncc2c1CCCC2NCc1ccc(Cl)s1 (stereo not given) | -1.156% and -7.705% and -11.46% |  |
| Cc1nccn1C1CCCN(C(=O)c2ccc(-n3cccn3)nc2)C1 (stereo not given) |  | -4.8% |
| COc1ccc(-n2ncc3c2NC(=O)CSC3C(C)C)cc1 (stereo not given) |  | -10.71% |
| COCCn1cc(CC(=O)Nc2nc3c(s2)CCC3)c2ccccc21 | 1.19% and -4.41% and -3.323% |  |
| CCN1CCN(c2ccc(CNC(=O)Cc3c(C)noc3C)cn2)CC1 |  | 9.727% |
| Cc1cnccc1-n1nc(C(C)C)nc1CS(C)(=O)=O | 82.57% and 75% |  |
| Cc1ccccc1-c1noc(CN2CC(n3cccn3)C2)n1 |  | -26.31% |
| Cl.NC[C@H]1CC[C@H](c2c(C(N)=O)sc3ccccc32)CC1 |  | -7.353% |
| CCN1CC2(CCOCC2)c2cc(NS(=O)(=O)CC)ccc21.O=C(O)C(F)(F)F |  | 11.65% |
| COCc1nc(CNC2CCCc3c2cnn3C(C)(C)C)cs1 (stereo not given) | 80.27% and 81.73% |  |
